According to the supplement of paper PMC10849652:
About 8,800 targets were measured; listed, in parts, are those with a hit and a random draw of the rest. About 0.5% of all pairs of compound and target were hits. Values without a mark were called inactive.

Tests used:
Experiment in all cases: log2 fold change, soluble protein after heating vs DMSO (PISA); higher = thermal stabilisation; K562 lysate, 10 uM; active = over 0.2 and 3.5 SD of the protein, either way, in both replicates (recomputed)
[1] = compound: NCC(=O)Nc1ccc(-n2nc(C(F)(F)F)cc2-c2ccc3c(ccc4ccccc43)c2)cc1
How it was run: (§1)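 Log-two fold change in thermal stability relative to solvent controls is reported from duplicates. For each sample, crude K562 extract from dounce-homogenised pellets in PBS pH 7.4 with 1 mM MgCl2, at 1 mg/mL protein, was treated with 10 μM compound for 30 min. Aliquots heated for 3 min across 48°C-58°C were pooled, brought to 0.5% NP-40 at 4°C and cleared at 21,000xg for 90 min. The supernatant was quantified by TMTpro 16plex LC-MS/MS with channel sums equalised.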

vorinostat = compound: O=C(CCCCCCC(=O)Nc1ccccc1)NO [vorinostat]
How it was run: as §1

silmitasertib = compound: O=C(O)c1ccc2c(c1)nc(Nc1cccc(Cl)c1)c1ccncc12 [silmitasertib]
How it was run: as §1

[2] = compound: O=C1NC(=O)C(c2cnc3ccccn23)=C1c1cn2c3c(cc(F)cc13)CN(C(=O)N1CCCCC1)CC2
How it was run: as §1

entospletinib = compound: c1cn2cc(-c3ccc4cn[nH]c4c3)nc(Nc3ccc(N4CCOCC4)cc3)c2n1 [entospletinib]
How it was run: as §1

UniProt Q9NPA0, sequence (Q9NPA0 whole entry, looked up): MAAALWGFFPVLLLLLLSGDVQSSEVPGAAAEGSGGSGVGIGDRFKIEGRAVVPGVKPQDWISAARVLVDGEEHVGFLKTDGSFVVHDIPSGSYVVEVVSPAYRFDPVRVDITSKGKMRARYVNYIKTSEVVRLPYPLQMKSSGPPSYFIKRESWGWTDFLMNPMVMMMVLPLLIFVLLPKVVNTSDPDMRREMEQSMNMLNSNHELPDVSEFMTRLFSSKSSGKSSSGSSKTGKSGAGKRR
UniProt Q14153, sequence (Q14153 whole entry, looked up): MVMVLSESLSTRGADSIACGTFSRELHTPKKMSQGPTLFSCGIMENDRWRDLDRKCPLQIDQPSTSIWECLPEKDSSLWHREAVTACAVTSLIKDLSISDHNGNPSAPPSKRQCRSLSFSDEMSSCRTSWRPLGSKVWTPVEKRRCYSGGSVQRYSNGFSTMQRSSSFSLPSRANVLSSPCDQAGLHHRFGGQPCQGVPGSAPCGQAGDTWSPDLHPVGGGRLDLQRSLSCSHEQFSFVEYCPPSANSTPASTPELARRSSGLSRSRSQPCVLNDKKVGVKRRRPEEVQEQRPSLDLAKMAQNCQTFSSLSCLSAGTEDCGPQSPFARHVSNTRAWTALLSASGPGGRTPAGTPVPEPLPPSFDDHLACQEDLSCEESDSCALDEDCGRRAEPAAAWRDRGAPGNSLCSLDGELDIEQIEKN
UniProt Q06547, sequence (Q06547 whole entry, looked up): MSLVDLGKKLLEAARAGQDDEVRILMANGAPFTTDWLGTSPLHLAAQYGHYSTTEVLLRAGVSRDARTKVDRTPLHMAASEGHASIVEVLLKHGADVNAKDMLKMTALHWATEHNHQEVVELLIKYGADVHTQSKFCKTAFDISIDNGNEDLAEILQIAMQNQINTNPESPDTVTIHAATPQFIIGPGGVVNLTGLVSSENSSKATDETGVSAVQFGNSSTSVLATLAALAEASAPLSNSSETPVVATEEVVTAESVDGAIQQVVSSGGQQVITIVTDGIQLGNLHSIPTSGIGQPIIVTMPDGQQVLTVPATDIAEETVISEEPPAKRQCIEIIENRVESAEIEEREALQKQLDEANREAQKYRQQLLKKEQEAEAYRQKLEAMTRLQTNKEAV
UniProt O75616, sequence (O75616 whole entry, looked up): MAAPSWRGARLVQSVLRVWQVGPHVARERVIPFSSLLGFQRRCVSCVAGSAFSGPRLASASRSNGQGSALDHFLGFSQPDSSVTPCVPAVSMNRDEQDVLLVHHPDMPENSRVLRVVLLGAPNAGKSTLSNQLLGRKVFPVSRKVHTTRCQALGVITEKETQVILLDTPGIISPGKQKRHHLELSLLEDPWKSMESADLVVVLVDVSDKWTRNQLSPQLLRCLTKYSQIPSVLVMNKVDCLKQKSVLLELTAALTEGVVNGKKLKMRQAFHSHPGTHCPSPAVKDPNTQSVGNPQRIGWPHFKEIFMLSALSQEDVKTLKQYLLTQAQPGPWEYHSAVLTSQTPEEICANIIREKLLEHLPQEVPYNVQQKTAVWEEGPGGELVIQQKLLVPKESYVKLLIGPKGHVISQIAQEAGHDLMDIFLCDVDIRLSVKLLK
UniProt Q09472, sequence (Q09472 whole entry, looked up): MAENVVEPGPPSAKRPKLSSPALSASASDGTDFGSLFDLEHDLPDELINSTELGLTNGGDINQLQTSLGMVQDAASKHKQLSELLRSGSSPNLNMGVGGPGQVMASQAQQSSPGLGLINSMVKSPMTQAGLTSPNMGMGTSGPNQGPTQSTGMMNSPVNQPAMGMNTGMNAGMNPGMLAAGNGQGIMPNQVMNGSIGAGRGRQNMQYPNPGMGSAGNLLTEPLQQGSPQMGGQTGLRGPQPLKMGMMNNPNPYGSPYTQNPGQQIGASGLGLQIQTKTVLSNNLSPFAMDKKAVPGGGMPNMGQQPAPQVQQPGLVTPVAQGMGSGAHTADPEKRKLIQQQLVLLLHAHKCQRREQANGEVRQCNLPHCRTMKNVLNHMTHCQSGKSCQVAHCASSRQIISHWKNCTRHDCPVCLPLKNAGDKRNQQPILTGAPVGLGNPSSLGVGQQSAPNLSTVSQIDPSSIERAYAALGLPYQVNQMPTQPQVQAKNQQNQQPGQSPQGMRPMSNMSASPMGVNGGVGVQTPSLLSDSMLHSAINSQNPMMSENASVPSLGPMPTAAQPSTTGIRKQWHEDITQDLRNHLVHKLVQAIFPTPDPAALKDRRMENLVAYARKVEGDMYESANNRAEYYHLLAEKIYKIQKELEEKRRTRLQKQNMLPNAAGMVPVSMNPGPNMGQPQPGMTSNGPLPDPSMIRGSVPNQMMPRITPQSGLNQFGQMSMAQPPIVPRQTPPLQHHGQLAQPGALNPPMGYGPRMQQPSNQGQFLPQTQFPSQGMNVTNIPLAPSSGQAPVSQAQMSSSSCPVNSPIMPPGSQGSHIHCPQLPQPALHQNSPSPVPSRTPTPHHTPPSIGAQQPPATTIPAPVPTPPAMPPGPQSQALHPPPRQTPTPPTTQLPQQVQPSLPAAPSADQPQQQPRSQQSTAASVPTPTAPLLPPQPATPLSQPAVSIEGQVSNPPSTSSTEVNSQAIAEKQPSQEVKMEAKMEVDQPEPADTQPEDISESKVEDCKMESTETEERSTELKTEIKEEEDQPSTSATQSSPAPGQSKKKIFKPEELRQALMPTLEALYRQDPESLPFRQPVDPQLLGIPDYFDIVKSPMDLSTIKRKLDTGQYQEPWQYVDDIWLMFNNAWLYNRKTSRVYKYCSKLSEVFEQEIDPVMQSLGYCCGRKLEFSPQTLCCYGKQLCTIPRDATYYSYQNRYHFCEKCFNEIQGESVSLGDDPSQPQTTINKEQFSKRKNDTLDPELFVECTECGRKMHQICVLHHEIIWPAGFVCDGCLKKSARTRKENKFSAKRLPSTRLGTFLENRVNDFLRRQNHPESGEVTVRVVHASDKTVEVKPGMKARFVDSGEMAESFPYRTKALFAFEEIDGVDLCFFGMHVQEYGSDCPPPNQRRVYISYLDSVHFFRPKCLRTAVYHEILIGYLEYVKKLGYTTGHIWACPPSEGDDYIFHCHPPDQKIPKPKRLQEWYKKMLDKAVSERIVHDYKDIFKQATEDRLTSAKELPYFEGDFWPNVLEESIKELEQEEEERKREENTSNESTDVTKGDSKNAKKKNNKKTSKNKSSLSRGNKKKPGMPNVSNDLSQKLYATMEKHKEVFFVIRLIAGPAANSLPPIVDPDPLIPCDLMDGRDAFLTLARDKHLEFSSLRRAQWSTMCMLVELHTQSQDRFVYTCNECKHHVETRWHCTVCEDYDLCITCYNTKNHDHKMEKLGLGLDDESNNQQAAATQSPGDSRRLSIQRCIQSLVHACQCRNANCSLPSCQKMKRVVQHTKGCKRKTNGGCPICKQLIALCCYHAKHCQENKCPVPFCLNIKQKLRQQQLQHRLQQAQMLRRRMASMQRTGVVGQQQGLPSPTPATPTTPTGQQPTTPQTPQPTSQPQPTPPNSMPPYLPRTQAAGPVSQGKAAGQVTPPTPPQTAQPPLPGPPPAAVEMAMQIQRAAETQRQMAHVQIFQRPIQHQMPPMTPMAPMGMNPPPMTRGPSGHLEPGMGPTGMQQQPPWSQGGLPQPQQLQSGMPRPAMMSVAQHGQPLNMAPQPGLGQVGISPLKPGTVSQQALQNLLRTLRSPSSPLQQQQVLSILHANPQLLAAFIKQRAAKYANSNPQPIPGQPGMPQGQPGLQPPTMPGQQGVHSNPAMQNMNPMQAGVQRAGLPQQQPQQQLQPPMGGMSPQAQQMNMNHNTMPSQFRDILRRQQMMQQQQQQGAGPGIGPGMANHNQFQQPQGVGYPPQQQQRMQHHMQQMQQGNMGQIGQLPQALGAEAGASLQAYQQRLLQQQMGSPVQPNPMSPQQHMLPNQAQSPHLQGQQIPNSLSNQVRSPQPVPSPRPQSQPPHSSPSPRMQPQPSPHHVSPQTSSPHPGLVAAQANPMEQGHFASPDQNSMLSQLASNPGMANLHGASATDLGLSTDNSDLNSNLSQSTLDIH
UniProt Q10471, sequence (Q10471 whole entry, looked up): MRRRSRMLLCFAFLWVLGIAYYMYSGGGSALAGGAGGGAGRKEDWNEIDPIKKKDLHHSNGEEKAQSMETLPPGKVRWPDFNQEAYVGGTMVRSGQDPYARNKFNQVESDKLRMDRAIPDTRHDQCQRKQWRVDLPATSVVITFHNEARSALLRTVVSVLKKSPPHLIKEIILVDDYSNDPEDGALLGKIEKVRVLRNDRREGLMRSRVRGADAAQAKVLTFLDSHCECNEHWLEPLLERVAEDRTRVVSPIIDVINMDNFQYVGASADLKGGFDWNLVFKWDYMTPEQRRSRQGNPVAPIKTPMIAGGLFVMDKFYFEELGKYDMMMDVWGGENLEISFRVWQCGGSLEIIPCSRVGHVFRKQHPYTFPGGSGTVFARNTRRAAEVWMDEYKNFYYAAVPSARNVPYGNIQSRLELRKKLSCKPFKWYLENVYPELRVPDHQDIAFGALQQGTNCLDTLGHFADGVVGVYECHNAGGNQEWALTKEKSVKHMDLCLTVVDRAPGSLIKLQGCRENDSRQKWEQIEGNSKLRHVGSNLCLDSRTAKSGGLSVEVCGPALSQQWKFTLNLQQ
UniProt Q9NWS6, sequence (Q9NWS6 whole entry, looked up): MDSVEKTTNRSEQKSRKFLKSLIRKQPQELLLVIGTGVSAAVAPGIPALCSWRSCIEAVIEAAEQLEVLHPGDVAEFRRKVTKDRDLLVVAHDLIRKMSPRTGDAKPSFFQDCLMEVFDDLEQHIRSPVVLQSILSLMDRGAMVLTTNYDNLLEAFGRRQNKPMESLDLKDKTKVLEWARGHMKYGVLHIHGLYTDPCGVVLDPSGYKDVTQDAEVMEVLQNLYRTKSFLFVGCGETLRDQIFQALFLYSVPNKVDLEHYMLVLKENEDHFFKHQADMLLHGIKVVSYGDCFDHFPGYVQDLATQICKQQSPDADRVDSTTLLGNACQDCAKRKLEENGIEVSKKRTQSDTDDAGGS
UniProt P41567, sequence (P41567 whole entry, looked up): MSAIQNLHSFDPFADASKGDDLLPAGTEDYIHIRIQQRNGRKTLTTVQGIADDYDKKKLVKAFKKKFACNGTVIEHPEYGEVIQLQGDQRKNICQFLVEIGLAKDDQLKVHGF

| Target | log2 fold change [1] | log2 fold change (vorinostat) | log2 fold change (silmitasertib) | log2 fold change [2] | log2 fold change (entospletinib) |
| --- | --- | --- | --- | --- | --- |
| EIF2B3 (UniProt Q9NR50) | -0.006 | -0.244 (active) | 0.01 | 0.009 | -0.004 |
| EIF2AK1 (UniProt Q9BQI3) | -0.089 | -0.18 | 0.03 | -0.059 | 0.009 |
| GCLM (UniProt P48507) | 0.007 | -0.277 (active) | -0.013 | 0.032 | 0.021 |
| EP300 (UniProt Q09472) | 0.018 | -0.338 (active) | 0.06 | 0.015 | -0.005 |
| GALNT2 (UniProt Q10471) | -0.018 | 0.069 | 0.008 | -0.09 | -0.034 |
| FBXO45 (UniProt P0C2W1) | -0.013 | -0.367 (active) | 0.127 | 0.021 | -0.05 |
| EMP3 (UniProt P54852) | 0.013 | -0.022 | -0.05 | -0.014 | 0.144 |
| EIF2B4 isoform 2 (UniProt Q9UI10) | 0.023 | -0.209 | 0.013 | -0.002 | 0.012 |
| FASTKD5 (UniProt Q7L8L6) | 0.016 | -0.354 (active) | 0.053 | 0.022 | -0.008 |
| FAM118A (UniProt Q9NWS6) | 0.027 | -0.834 (active) | 0.024 | -0.003 | -0.014 |
| FAM83A (UniProt Q86UY5) | -0.049 | -0.417 (active) | -0.034 | -0.052 | -0.002 |
| DYRK1A (UniProt Q13627) | 0.021 | -0.253 | 0.247 (active) | 0.01 | 0.005 |
| FECH isoform 2 (UniProt P22830) | -0.185 | -0.401 | -0.03 | -0.021 | 0.977 |
| FTSJ1 (UniProt Q9UET6) | -0.024 | -0.326 (active) | 0.024 | 0.009 | 0.05 |
| FADS3 (UniProt Q9Y5Q0) | 0.21 | 0.247 | -0.126 | 0.004 | -0.185 |
| ERAL1 (UniProt O75616) | -0.013 | -0.103 | 0.044 | -0.044 | -0.083 |
| EDC4 (UniProt Q6P2E9) | 0.045 | -0.453 (active) | 0.011 | 0.004 | 0.02 |
| FOXK1 (UniProt P85037) | 0.022 | -0.414 (active) | -0.026 | -0.048 | 0.038 |
| FREM2 (UniProt Q5SZK8) | 0.094 | 0.048 | 0.085 | -0.11 | -0.003 |
| FIBP (UniProt O43427) | -0.049 | -0.006 | 0.119 | -0.02 | -0.049 |
| EIF1 (UniProt P41567) | -0.032 | 0.12 | -0.024 | 0.036 | 0.028 |
| GABPB1 isoform 3 (UniProt Q06547) | -0.012 | -0.41 (active) | 0.08 | 0.067 | -0.024 |
| GEMIN5 (UniProt Q8TEQ6) | 0 | -0.479 (active) | 0.004 | -0.001 | 0.004 |
| FARSA (UniProt Q9Y285) | -0.025 | 0.381 (active) | 0.007 | -0.006 | 0.003 |
| EXOC1 (UniProt Q9NV70) | -0.019 | -0.45 (active) | 0.075 | -0.019 | 0.019 |
| EMC7 (UniProt Q9NPA0) | 0.015 | 0.085 | -0.007 | -0.018 | -0.023 |
| FAM83D (UniProt Q9H4H8) | 0 | -0.243 (active) | 0.031 | -0.004 | 0.021 |

| Target | log2 fold change [1] | log2 fold change (vorinostat) | log2 fold change (silmitasertib) | log2 fold change [2] | log2 fold change (entospletinib) |
| --- | --- | --- | --- | --- | --- |
| DVL2 (UniProt O14641) | -0.056 | 0.33 (active) | 0.049 | 0.078 | -0.015 |
| ELAVL4 (UniProt P26378) | 0.016 | -0.402 (active) | -0.046 | 0.004 | -0.067 |
| EPN2 (UniProt O95208) | -0.005 | 0.156 | 0.02 | -0.001 | 0.012 |
| FAM53B (UniProt Q14153) | 0.056 | -0.06 | 0.049 | 0.02 | -0.003 |
| FBXO30 (UniProt Q8TB52) | -0.01 | -0.316 (active) | 0.042 | -0.019 | 0.013 |
| EFCAB14 (UniProt O75071) | 0.039 | 0.327 (active) | -0.054 | 0.029 | 0.013 |
| EPB41 (UniProt P11171) | -0.046 | 0.035 | 0.007 | -0.034 | 0 |
| FIG4 (UniProt Q92562) | -0.037 | -0.517 (active) | 0.017 | 0.056 | 0.052 |
| ERLIN2 (UniProt O94905) | -0.012 | 0.032 | 0.019 | -0.005 | 0.016 |
| GALK1 isoform 2 (UniProt P51570) | -0.017 | -0.338 (active) | 0.063 | 0.023 | -0.088 |
| ELAVL1 isoform 2 (UniProt Q15717) | 0.042 | -0.326 (active) | 0.059 | -0.051 | 0 |
| ENO1, A0A2R8YEM5 | -0.032 | 0.119 | -0.005 | 0.017 | 0.04 |
| GCDH (UniProt Q92947) | 0.004 | 0.34 (active) | 0.161 | 0.187 | 0.046 |
| EPB41, A0A2R8Y6D0 | 0.082 | 0.094 | 0.037 | -0.08 | 0.016 |
| EIF2D (UniProt P41214) | 0.03 | -0.385 (active) | 0.032 | 0.04 | 0.02 |
| GGA2 (UniProt Q9UJY4) | -0.042 | -0.313 (active) | 0.016 | 0.022 | -0.026 |
| EXOC5 (UniProt O00471) | 0.036 | -0.293 (active) | 0.036 | 0.002 | 0.025 |
| GAA (UniProt P10253) | -0.038 | -0.176 | -0.092 | -0.056 | 0.068 |
| FYN (UniProt P06241) | -0.047 | 0.091 | -0.001 | -0.027 | 0.156 |
| EIF3I (UniProt Q13347) | 0.022 | -0.316 (active) | 0.061 | -0.005 | 0.005 |
| FAM76B (UniProt Q5HYJ3) | -0.018 | 0.026 | 0 | 0.012 | -0.014 |
| EPRS (UniProt P07814) | -0.01 | -0.365 (active) | 0.037 | 0.009 | 0.021 |
| FADS1, A0A0A0MR51 | 0.054 | 0.093 | -0.003 | -0.046 | -0.028 |
| GABPB1 (UniProt Q06547) | 0 | -0.299 (active) | 0.008 | -0.052 | -0.004 |
| EEF1AKMT4 (UniProt P0DPD7) | 0.053 | -0.312 (active) | 0.029 | 0.035 | 0.012 |
| FUBP3 (UniProt Q96I24) | -0.001 | -0.325 (active) | -0.032 | 0.047 | -0.065 |
| GFPT1 (UniProt Q06210) | 0.034 | -0.409 (active) | 0.004 | 0.012 | 0.019 |
